In PubChem BioAssay (EPA / NIEHS):
Inconclusive results are not listed. Active and inactive are the calls of the source. Rule for the calls: active = hit-call score of the fitted dose curve at least 0.9, where 1 is the maximum; inconclusive = response in the unintended direction; inactive = score below 0.9.

What was measured:
[1] = biological target: human Adrenergic, Beta 3 Receptor (Adrb3), ADRB3 (gene 155) (UniProt P13945); assay: NVS_GPCR_hAdrb3: NovaScreen (NVS) G Protein-Coupled Receptor Assay for human Adrenergic, Beta 3 Receptor (Adrb3) (AID 2283262)
In short: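 Membranes from SK-N-MC cells pretreated with isoproterenol and 8-bromo-cAMP were used in a radioligand competitive displacement binding assay. Binding was read by filter-based scintillation counting 1 hour after dosing. Primary screening was in duplicate at 25 uM, with concentration series in follow-up.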

[2] = biological target: human Serotonin, 5-Hydroxytryptamine Receptor 5A (5HT5A), HTR5A (gene 3361) (UniProt P47898); assay: NVS_GPCR_h5HT5A: NovaScreen (NVS) G Protein-Coupled Receptor Assay for human Serotonin, 5-Hydroxytryptamine Receptor 5A (5HT5A) (AID 2283251)
human Serotonin, 5-Hydroxytryptamine Receptor 5A (5HT5A), HTR5A (gene 3361), sequence (P47898 whole entry, looked up): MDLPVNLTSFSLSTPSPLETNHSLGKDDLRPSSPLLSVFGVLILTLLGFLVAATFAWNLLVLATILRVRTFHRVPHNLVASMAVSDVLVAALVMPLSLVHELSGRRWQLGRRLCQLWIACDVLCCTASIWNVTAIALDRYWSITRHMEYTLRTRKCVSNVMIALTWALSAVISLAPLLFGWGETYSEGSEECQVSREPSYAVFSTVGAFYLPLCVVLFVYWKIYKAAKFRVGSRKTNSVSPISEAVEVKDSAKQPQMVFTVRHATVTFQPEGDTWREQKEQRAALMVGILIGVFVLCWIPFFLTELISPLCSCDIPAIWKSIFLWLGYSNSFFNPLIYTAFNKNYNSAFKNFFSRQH
In short: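 Cell-free radioligand displacement binding on HEK293-derived membrane protein, 1 h incubation, filter-based scintillation counting. Primary screen in duplicate at 25 uM, actives followed in concentration series; loss of signal fitted versus DMSO.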

[3] = biological target: human Serotonin, 5-Hydroxytryptamine Receptor 6 (5HT6), HTR6 (gene 3362) (UniProt P50406); assay: NVS_GPCR_h5HT6: NovaScreen (NVS) G Protein-Coupled Receptor Assay for human Serotonin, 5-Hydroxytryptamine Receptor 6 (5HT6) (AID 2283253)
In short: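 Radioligand binding to 5HT6 in HEK293-derived membranes, cell-free, 1 h after dosing; bound ligand measured by filter-based scintillation counting. Primary screen in duplicate at 25 uM; actives retested in concentration series.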

[4] = biological target: human Serotonin, 5-Hydroxytryptamine Receptor 7 (5HT7), HTR7 (gene 3363) (UniProt P34969); assay: NVS_GPCR_h5HT7: NovaScreen (NVS) G Protein-Coupled Receptor Assay for human Serotonin, 5-Hydroxytryptamine Receptor 7 (5HT7) (AID 2283255);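 note: hits reduce specific radioligand binding relative to DMSO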
human Serotonin, 5-Hydroxytryptamine Receptor 7 (5HT7), HTR7 (gene 3363), sequence (P34969 whole entry, looked up): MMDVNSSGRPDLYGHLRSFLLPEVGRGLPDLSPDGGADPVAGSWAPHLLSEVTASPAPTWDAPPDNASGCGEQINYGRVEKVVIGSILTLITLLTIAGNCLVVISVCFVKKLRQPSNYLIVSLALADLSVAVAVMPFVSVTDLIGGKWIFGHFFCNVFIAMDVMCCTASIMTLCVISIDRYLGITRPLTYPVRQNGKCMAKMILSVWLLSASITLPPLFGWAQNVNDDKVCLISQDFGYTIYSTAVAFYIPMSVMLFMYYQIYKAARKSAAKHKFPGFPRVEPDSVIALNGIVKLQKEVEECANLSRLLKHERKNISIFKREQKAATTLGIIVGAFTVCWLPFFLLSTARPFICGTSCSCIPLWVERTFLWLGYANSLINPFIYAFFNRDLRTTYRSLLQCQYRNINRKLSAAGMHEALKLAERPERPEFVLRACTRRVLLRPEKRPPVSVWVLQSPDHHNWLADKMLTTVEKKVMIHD
In short: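 Radioligand displacement on membranes from CHO cells expressing human 5HT7, 1 h incubation, filter-based scintillation counting. Primary screen used a single 25 uM concentration in duplicate; actives were followed up in concentration series.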

[5] = biological target: human Adrenergic, Alpha 2c Receptor (Adra2C), ADRA2C (gene 152) (UniProt P18825); assay: NVS_GPCR_hAdra2C: NovaScreen (NVS) G Protein-Coupled Receptor Assay for human Adrenergic, Alpha 2c Receptor (Adra2C) (AID 2283259)
human Adrenergic, Alpha 2c Receptor (Adra2C), ADRA2C (gene 152), sequence (P18825 whole entry, looked up): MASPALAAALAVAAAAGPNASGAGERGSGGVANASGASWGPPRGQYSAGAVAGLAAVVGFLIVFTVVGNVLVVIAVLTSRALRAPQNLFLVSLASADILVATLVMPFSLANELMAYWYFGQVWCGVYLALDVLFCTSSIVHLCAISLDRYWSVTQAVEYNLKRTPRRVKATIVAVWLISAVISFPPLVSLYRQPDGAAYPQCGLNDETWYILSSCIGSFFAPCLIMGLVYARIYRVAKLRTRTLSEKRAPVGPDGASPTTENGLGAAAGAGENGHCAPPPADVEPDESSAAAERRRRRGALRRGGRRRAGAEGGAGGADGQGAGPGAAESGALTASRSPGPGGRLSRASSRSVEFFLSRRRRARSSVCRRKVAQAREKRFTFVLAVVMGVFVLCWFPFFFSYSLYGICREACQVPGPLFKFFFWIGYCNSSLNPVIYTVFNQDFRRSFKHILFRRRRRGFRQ
In short: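 Radioligand binding on Sf9-expressed receptor membranes, 1 h after chemical dosing, filter-based scintillation read-out. Loss of binding fitted positively versus DMSO; primary duplicate screen at 25 uM, actives retested in concentration series.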

[6] = biological target: Beta-2 adrenergic receptor (Homo sapiens) (UniProt P07550); assay: NVS_GPCR_hAdrb2: NovaScreen (NVS) G Protein-Coupled Receptor Assay for human Adrenergic, Beta 2 Receptor (Adrb2) (AID 2283261)
Beta-2 adrenergic receptor (Homo sapiens), sequence (P07550 whole entry, looked up): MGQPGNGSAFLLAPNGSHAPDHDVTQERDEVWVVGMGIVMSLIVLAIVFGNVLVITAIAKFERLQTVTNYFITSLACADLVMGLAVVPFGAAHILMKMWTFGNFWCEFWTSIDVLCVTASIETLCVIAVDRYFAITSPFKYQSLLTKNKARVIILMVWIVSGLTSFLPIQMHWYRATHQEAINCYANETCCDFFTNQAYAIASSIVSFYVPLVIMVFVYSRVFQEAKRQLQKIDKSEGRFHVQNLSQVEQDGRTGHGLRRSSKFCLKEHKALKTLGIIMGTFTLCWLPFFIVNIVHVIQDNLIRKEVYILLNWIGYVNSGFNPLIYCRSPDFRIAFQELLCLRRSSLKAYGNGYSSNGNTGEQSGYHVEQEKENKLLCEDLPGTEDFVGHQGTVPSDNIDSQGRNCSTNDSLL
In short: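 Filter-based radioligand binding using receptor prepared from CHO cells, 1 h incubation, scintillation counting. Primary screen in duplicate at 25 uM, actives retested in concentration series; loss of binding relative to DMSO.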

[7] = biological target: Type-1 angiotensin II receptor (Homo sapiens) (UniProt P30556); assay: NVS_GPCR_hAT1: NovaScreen (NVS) G Protein-Coupled Receptor Assay for human Angiotensin II receptor type 1 (AT1) (AID 2283263)
In short: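 Membranes from KAN-TS cells; radioligand competitive displacement, 3 h, filtration and scintillation counting. Single-point duplicate screen at 25 uM, then concentration-response up to 50 uM for hits; loss of signal fitted versus DMSO.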

[8] = biological target: human Dopamine Receptor D4.4 (DRD4.4), DRD4 (gene 1815) (UniProt P21917); assay: NVS_GPCR_hDRD4.4: NovaScreen (NVS) G Protein-Coupled Receptor Assay for human Dopamine Receptor D4.4 (DRD4.4) (AID 2283264)
human Dopamine Receptor D4.4 (DRD4.4), DRD4 (gene 1815), sequence (P21917 whole entry, looked up): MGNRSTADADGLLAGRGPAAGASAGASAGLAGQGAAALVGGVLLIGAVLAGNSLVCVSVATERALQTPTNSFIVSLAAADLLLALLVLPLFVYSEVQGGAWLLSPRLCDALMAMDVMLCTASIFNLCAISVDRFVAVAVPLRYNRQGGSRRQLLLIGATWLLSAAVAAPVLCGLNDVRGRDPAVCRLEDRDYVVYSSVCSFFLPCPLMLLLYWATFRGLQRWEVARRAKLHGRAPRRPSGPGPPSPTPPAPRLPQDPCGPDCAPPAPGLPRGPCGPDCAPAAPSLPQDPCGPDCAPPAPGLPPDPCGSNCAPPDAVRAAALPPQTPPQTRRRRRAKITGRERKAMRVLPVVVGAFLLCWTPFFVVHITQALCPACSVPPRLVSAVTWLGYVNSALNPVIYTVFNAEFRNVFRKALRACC
In short: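 Radioligand displacement on human DRD4.4 from CHO-derived membranes, 1 hour incubation, bound counts read by filtration and scintillation. Primary screen in duplicate at 25 uM; actives followed up in concentration series.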

[9] = biological target: human Dopamine Receptor D2 (DRD2), DRD2 (gene 1813) (UniProt P14416); assay: NVS_GPCR_hDRD2s: NovaScreen (NVS) G Protein-Coupled Receptor Assay for human Dopamine Receptor D2 (DRD2) (AID 2283266)
human Dopamine Receptor D2 (DRD2), DRD2 (gene 1813), sequence (P14416 whole entry, looked up): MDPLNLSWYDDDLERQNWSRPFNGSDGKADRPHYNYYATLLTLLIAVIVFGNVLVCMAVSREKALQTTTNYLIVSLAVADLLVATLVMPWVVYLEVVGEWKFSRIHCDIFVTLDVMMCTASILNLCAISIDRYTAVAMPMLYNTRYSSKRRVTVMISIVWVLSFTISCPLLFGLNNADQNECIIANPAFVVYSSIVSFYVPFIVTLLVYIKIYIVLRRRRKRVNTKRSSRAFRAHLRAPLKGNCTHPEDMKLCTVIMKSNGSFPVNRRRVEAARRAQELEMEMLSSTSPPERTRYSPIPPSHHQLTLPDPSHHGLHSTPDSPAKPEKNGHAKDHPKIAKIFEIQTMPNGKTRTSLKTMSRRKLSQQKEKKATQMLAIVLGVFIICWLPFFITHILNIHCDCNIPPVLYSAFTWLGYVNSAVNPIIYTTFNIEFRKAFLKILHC
In short: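 Radioligand displacement used human DRD2 membranes extracted from CHO cells and was read by filter-based scintillation counting after 1.5 hours. Primary screening was in duplicate at 25 uM. Loss of signal versus DMSO was fitted, with concentration series in follow-up.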

[10] = biological target: human Histamine 1 Receptor (H1), HRH1 (gene 3269) (UniProt P35367); assay: NVS_GPCR_hH1: NovaScreen (NVS) G Protein-Coupled Receptor Assay for human Histamine 1 Receptor (H1) (AID 2283268)
human Histamine 1 Receptor (H1), HRH1 (gene 3269), sequence (P35367 whole entry, looked up): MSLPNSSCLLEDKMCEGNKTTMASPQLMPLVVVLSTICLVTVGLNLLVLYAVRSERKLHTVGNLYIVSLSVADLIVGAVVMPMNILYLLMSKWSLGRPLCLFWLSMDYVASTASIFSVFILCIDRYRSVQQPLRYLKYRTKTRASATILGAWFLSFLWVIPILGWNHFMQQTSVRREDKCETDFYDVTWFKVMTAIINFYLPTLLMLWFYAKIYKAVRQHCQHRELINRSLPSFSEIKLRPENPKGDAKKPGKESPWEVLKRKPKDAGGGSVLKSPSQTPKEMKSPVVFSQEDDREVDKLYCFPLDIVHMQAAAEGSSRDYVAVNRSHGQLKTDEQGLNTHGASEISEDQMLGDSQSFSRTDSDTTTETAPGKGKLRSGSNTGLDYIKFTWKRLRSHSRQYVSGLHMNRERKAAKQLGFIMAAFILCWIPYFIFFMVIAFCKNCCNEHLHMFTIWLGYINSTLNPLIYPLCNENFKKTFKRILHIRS
In short: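 Cell-free radioligand displacement at human H1 receptor, 1 h, filter scintillation counting; primary screen 25 uM in duplicate, hits in concentration series; loss of binding fitted vs DMSO.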

[11] = biological target: D(1A) dopamine receptor (Homo sapiens) (UniProt P21728); assay: NVS_GPCR_hDRD1: NovaScreen (NVS) G Protein-Coupled Receptor Assay for human Dopamine Receptor D1 (DRD1) (AID 2283269)
D(1A) dopamine receptor (Homo sapiens), sequence (P21728 whole entry, looked up): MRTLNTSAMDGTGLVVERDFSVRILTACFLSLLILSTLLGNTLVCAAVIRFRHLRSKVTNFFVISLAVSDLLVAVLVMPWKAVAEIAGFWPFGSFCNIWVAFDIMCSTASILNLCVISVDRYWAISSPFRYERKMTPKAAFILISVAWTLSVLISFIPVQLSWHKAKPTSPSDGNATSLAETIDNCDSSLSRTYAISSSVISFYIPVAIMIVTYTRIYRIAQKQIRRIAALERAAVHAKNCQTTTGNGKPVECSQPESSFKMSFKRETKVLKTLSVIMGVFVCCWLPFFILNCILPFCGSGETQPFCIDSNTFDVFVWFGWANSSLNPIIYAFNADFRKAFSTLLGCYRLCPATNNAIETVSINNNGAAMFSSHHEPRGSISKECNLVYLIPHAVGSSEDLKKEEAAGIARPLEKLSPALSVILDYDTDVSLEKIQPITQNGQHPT
In short: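 Cell-free competition with radioligand, filter-trapped and scintillation-counted 1 h post-dose, using HEK293-derived human D1 preparation. Duplicate single-point testing at 25 uM first, then concentration series for actives; DMSO served as baseline, loss-of-signal scored.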

[12] = biological target: human Leukotriene B4 Receptor 1 (LTB4-BLT1), LTB4R (gene 1241) (UniProt Q15722); assay: NVS_GPCR_hLTB4_BLT1: NovaScreen (NVS) G Protein-Coupled Receptor Assay for human Leukotriene B4 Receptor 1 (LTB4-BLT1) (AID 2283271)
human Leukotriene B4 Receptor 1 (LTB4-BLT1), LTB4R (gene 1241), sequence (Q15722 whole entry, looked up): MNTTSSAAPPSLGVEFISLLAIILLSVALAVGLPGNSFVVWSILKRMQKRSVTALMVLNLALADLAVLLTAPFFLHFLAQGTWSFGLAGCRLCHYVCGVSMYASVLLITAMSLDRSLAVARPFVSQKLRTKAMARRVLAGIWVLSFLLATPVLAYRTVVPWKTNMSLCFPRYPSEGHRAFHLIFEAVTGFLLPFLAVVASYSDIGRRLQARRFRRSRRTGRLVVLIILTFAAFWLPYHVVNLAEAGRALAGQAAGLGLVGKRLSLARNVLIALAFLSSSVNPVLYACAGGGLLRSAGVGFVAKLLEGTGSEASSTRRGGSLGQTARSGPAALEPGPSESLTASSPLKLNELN
In short: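 Radioligand displacement binding on receptor extracted from human neutrophils, cell-free, 1 h after dosing; filter-based scintillation counting. Primary screen in duplicate at 25 uM, actives retested in concentration-response up to 50 uM; loss of signal versus DMSO.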

[13] = biological target: human Adenosine A2a Receptor (AdoRA2a), ADORA2A (gene 135) (UniProt P29274); assay: NVS_GPCR_hAdoRA2a: NovaScreen (NVS) G Protein-Coupled Receptor Assay for human Adenosine A2a Receptor (AdoRA2a) (AID 2283256)
In short: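 Radioligand displacement on HEK293-derived membrane protein, cell-free; filter-based scintillation counting 1.5 hours after dosing, loss of signal vs DMSO. Single-point duplicate screen at 25 uM, actives retested in concentration series.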

[14] = biological target: human Adrenergic, Beta 1 Receptor (Adrb1), ADRB1 (gene 153) (UniProt P08588); assay: NVS_GPCR_hAdrb1: NovaScreen (NVS) G Protein-Coupled Receptor Assay for human Adrenergic, Beta 1 Receptor (Adrb1) (AID 2283258)
human Adrenergic, Beta 1 Receptor (Adrb1), ADRB1 (gene 153), sequence (P08588 whole entry, looked up): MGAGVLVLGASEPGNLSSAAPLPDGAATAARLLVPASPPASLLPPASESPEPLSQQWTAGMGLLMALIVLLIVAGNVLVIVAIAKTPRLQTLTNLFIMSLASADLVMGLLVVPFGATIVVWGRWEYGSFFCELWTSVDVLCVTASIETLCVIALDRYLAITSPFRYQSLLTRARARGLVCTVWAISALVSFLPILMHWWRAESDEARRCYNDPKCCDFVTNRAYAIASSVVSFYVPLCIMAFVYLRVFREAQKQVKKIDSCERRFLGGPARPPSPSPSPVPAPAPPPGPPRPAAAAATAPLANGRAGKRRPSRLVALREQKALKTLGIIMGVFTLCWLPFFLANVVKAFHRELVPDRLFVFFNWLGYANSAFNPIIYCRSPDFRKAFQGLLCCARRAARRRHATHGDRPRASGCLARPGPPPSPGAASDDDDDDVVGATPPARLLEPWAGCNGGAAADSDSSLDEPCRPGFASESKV
In short: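 Cell-free radioligand displacement on receptor from human neuroepithelioma cells; 2 h after dosing, filter-based scintillation counting. Primary screen in duplicate at 25 uM, actives retested in concentration series; loss of signal vs DMSO baseline.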

[15] = biological target: guinea pig Opioid, Kappa 1 Receptor (OpiateK), OPRK1 (gene 100135587) (UniProt P41144); assay: NVS_GPCR_gOpiateK: NovaScreen (NVS) G Protein-Coupled Receptor Assay for guinea pig Opioid, Kappa 1 Receptor (OpiateK) (AID 2283252);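 note: radioligand displacement from kappa opioid receptor in guinea pig cerebellar membranes; active means reduced radioligand binding relative to DMSO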
guinea pig Opioid, Kappa 1 Receptor (OpiateK), OPRK1 (gene 100135587), sequence (P41144 whole entry, looked up): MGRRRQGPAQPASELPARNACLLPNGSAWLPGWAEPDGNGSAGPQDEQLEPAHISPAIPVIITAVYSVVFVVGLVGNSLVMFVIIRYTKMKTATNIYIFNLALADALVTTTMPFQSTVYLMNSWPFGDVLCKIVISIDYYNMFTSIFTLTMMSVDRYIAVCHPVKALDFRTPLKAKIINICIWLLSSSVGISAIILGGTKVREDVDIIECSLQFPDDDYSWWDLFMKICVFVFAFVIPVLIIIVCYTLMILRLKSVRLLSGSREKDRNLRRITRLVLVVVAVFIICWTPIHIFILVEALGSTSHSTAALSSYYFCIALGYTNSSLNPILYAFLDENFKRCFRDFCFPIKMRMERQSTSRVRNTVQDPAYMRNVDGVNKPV
In short: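 Signal is scintillation counts of filter-trapped radioligand bound to guinea pig cerebellar membrane receptor, measured 2 hours post-dosing. Activity is loss of binding versus DMSO, first at 25 uM in duplicate, then as concentration series for actives.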

[16] = biological target: human Adenosine A1 Receptor (AdoRA1), ADORA1 (gene 134) (UniProt P30542); assay: NVS_GPCR_hAdoRA1: NovaScreen (NVS) G Protein-Coupled Receptor Assay for human Adenosine A1 Receptor (AdoRA1) (AID 2283254)
In short: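 Radioligand competition binding on human cortical membranes, 1 h after compound addition; bound radioactivity read by filtration and scintillation counting. Loss of signal versus DMSO baseline scored as displacement; primary screen duplicate at 25 uM, actives retested in concentration series.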

[17] = biological target: human Endothelin Receptor Type A (ETA), EDNRA (gene 1909) (UniProt P25101); assay: NVS_GPCR_hETA: NovaScreen (NVS) G Protein-Coupled Receptor Assay for human Endothelin Receptor Type A (ETA) (AID 2283265)
In short: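 Cell-free radioligand displacement using SH-SY5Y-derived protein, 3 h incubation, filter-based scintillation counting. Primary screen in duplicate at 25 uM; actives then run in concentration-response up to 50 uM; loss of binding fitted versus DMSO.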

[18] = biological target: Muscarinic acetylcholine receptor M3 (Homo sapiens) (UniProt P20309); assay: NVS_GPCR_hM3: NovaScreen (NVS) G Protein-Coupled Receptor Assay for human Muscarinic, M3 Receptor (AID 2283272)
In short: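 Radioligand displacement binding on human M3 receptor in CHO-derived membranes, 1 h incubation, filter-based scintillation counting. Primary screen in duplicate at 25 uM; actives followed up in concentration series; loss of signal versus DMSO.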

[19] = biological target: Muscarinic acetylcholine receptor M1 (Homo sapiens) (UniProt P11229); assay: NVS_GPCR_hM1: NovaScreen (NVS) G Protein-Coupled Receptor Assay for human Muscarinic, M1 Receptor (AID 2283270)
In short: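 Cell-free radioligand displacement using membrane protein extracted from CHO cells, read by filter-based scintillation counting 1 h after dosing. Loss of bound signal fitted versus DMSO; primary screen single concentration 25 uM in duplicate, actives followed by concentration series.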

Measured: AC50

CC(C)CC(C)(O)C#CC(C)(O)CC(C)C (stereo not given)
inactive: [1]

CCc1cc(SCc2sc(-c3ccc(C(F)(F)F)cc3)nc2CN2CCN(c3ccc(OC)cc3)CC2)ccc1OCC(=O)O
active: [2] 2.36 µM | [3] 37.3 µM | [4] 4.32 µM | [5] 2.63 µM | [7] 9.64 µM | [8] 6.77 µM | [9] 4.08 µM | [10] 25 µM | [11] 11.5 µM | [12] 37.3 µM
inactive: [6]

Oc1ccc2c(c1)-c1ccccc1C2
inactive: [4]
active: [13] 25 µM

CCCCCCc1ccc(O)cc1O
active: [4] 25 µM | [14] 25 µM | [5] 6.31 µM
inactive: [2]

O=c1[nH]c2ccc(S(=O)CCN3CCC(Cc4ccc(F)cc4)CC3)cc2o1 (stereo not given)
inactive: [15]
active: [4] 0.534 µM | [5] 1.96 µM | [8] 2.51 µM | [9] 13.5 µM | [10] 0.522 µM | [11] 1.23 µM

CNS(=O)(=O)c1cc(C(=O)N2CCC(CCN3C4CCC3CC(n3c(C)nc5ccccc53)C4)(c3cccc(F)c3)CC2)c(Cl)cc1F (stereo not given)
active: [15] 0.935 µM | [4] 4.35 µM | [9] 8.72 µM | [11] 15.8 µM

Nc1ccc(Nc2ccccc2)cc1
active: [2] 11.3 µM | [15] 20.6 µM | [4] 7.22 µM | [17] 6.53 µM | [11] 17.6 µM | [18] 25 µM
inactive: [16]

Cc1c(-c2cccnc2)c2ccccc2n1CCCCC(=O)O
active: [15] 14.7 µM

COc1cccc(-c2ccc(/C=C\CN3CCCCCC3)cc2Cl)c1
active: [2] 22.6 µM | [4] 17.5 µM | [14] 22.6 µM | [5] 0.401 µM | [6] 26.4 µM | [8] 10.2 µM | [9] 8.5 µM | [10] 11.1 µM | [11] 12.6 µM | [19] 5.57 µM | [12] 14.5 µM | [18] 2.41 µM
inactive: [1]
